Source: PubChem BioAssay (EPA / NIEHS)
Activity calls are given as the source filed them. Rule for the calls: active = hit-call score of the fitted dose curve at least 0.9, where 1 is the maximum; inactive = score below 0.9.

What was measured:
[1] = read-out: Tissue Factor, F3 (gene 2152); test: BSK_CASM3C_TissueFactor: BioMAP Diversity Plus: CASM3C Assay for Tissue Factor Biomarker Activity (AID 2283052); settings: primary human coronary artery smooth muscle cells; actives raise or lower the signal;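 note: cell surface tissue factor protein level read by ELISA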
[2] = read-out: Interferon-gamma inducible Protein 10 (IP10), CXCL10 (gene 3627); test: BSK_hDFCGF_IP10: BioMAP Diversity Plus: hDFCGF Assay for Interferon-gamma inducible Protein 10 (IP10) Biomarker Activity (AID 2283053); settings: primary human foreskin fibroblasts; actives raise or lower the signal
Procedure, shortened: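 Primary human foreskin fibroblasts exposed to chemicals for 24 h. IP-10 measured by ELISA; changes fitted bidirectionally against DMSO baseline.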

[3] = read-out: Urokinase-type plasminogen activator receptor (uPAR), PLAUR (gene 5329); test: BSK_CASM3C_uPAR: BioMAP Diversity Plus: CASM3C Assay for Urokinase-type plasminogen activator receptor (uPAR) Biomarker Activity (AID 2283054); settings: primary human coronary artery smooth muscle cells; actives raise or lower the signal;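 note: cell-surface uPAR protein level quantified by ELISA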
[4] = read-out: Vascular cell adhesion molecule 1 (VCAM1), VCAM1 (gene 7412); test: BSK_CASM3C_VCAM1: BioMAP Diversity Plus: CASM3C Assay for Vascular cell adhesion molecule 1 (VCAM1) Biomarker Activity (AID 2283055); settings: primary human coronary artery smooth muscle cells; actives raise or lower the signal;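 note: VCAM-1 protein level quantified by ELISA on the cells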
[5] = read-out: Collagen III, COL3A1 (gene 1281); test: BSK_hDFCGF_CollagenIII: BioMAP Diversity Plus: hDFCGF Assay for Collagen III Biomarker Activity (AID 2283056); settings: primary human foreskin fibroblasts; actives raise or lower the signal
Procedure, shortened: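 Human foreskin fibroblast primary cultures sampled 24 h after dosing; Collagen III quantified by ELISA. Signal fitted bidirectionally against DMSO baseline.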

[6] = read-out: Epidermal growth factor receptor (EGFR), EGFR (gene 1956); test: BSK_hDFCGF_EGFR: BioMAP Diversity Plus: hDFCGF Assay for Epidermal growth factor receptor (EGFR) Biomarker Activity (AID 2283057); settings: primary human foreskin fibroblasts; actives raise or lower the signal
Procedure, shortened: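 Primary human foreskin fibroblasts (hDFCGF system), sampled 24 h after dosing; EGFR quantified by ELISA. Bidirectional fit relative to DMSO baseline; SRB total-protein staining in parallel cultures for cytotoxicity.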

[7] = read-out: Interleukin-8 (IL8), CXCL8 (gene 3576); test: BSK_hDFCGF_IL8: BioMAP Diversity Plus: hDFCGF Assay for Interleukin-8 (IL8) Biomarker Activity (AID 2283058); settings: primary human foreskin fibroblasts; actives raise or lower the signal
Procedure, shortened: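 Primary human foreskin fibroblasts (hDFCGF system) dosed with chemical; IL-8 measured by ELISA 24 hours later. Bidirectional curve fitting relative to DMSO baseline; cytotoxicity tracked in parallel cultures by SRB total protein staining.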

[8] = BSK_hDFCGF_Proliferation: Cell Proliferation Assessment in the BioMAP Diversity Plus: hDFCGF Assay (AID 2283059); settings: primary human foreskin fibroblasts;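 note: curves fitted for both rise and fall of signal versus DMSO baseline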
Procedure, shortened: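 Steps: dose primary human dermal fibroblasts (foreskin); […] fix in 10% TCA; stain with 0.1% SRB; read 560 nm; fit gain or loss of signal against DMSO.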

[9] = read-out: Macrophage colony-stimulating factor (MCSF), CSF1 (gene 1435); test: BSK_hDFCGF_MCSF: BioMAP Diversity Plus: hDFCGF Assay for Macrophage colony-stimulating factor (MCSF) Biomarker Activity (AID 2283060); settings: primary human foreskin fibroblasts; actives raise or lower the signal
Procedure, shortened: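 Human foreskin fibroblast primary cultures; M-CSF measured by ELISA 24 hours after chemical dosing. Bidirectional fitting relative to DMSO, with overt cytotoxicity tracked by parallel SRB total-protein staining (0.1% SRB, 10% TCA fixation, 560 nm).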

[10] = BSK_hDFCGF_SRB: Viability Assessment in the BioMAP Diversity Plus: hDFCGF Assay (AID 2283061); settings: primary human foreskin fibroblasts;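 note: cells exposed to compound for 24 h before the read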
Procedure, shortened: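 Human foreskin fibroblasts in 96-well plates were treated 24 h. Total protein was measured by 0.1% SRB staining after 10% TCA fixation, read at 560 nm. Data were fitted bidirectionally against DMSO.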

[11] = read-out: Monokine induced gamma interferon (MIG), CXCL9 (gene 4283); test: BSK_hDFCGF_MIG: BioMAP Diversity Plus: hDFCGF Assay for Monokine induced gamma interferon (MIG) Biomarker Activity (AID 2283063); settings: primary human foreskin fibroblasts; actives raise or lower the signal
Procedure, shortened: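 MIG/CXCL9 measured by ELISA 24 h after dosing primary human skin fibroblasts. Activity fitted in both directions against DMSO controls. Cytotoxicity was checked in parallel cultures by SRB staining read at 560 nm.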

[12] = read-out: Matrix Metallopeptidase 1 (MMP1), MMP1 (gene 4312); test: BSK_hDFCGF_MMP1: BioMAP Diversity Plus: hDFCGF Assay for Matrix Metallopeptidase 1 (MMP1) Biomarker Activity (AID 2283064); settings: primary human foreskin fibroblasts; actives raise or lower the signal
Procedure, shortened: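 Primary human foreskin fibroblasts in the hDFCGF system were dosed with test chemical, and MMP1 was measured by ELISA 24 h later. Values come from bidirectional curve fitting against the DMSO baseline.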

[13] = read-out: Vascular cell adhesion molecule 1 (VCAM1), VCAM1 (gene 7412); test: BSK_hDFCGF_VCAM1: BioMAP Diversity Plus: hDFCGF Assay for Vascular cell adhesion molecule 1 (VCAM1) Biomarker Activity (AID 2283065); settings: primary human foreskin fibroblasts; actives raise or lower the signal;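 for AC50: VCAM-1 protein level quantified by ELISA after 24 h chemical exposure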
Procedure, shortened: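 Human foreskin fibroblast primary cells dosed with chemical, VCAM-1 measured by ELISA at 24 h. Bidirectional curve fitting relative to DMSO as negative control/baseline.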

[14] = read-out: Plasminogen activator inhibitor-1 (PAI1), SERPINE1 (gene 5054); test: BSK_hDFCGF_PAI1: BioMAP Diversity Plus: hDFCGF Assay for Plasminogen activator inhibitor-1 (PAI1) Biomarker Activity (AID 2283066); settings: primary human foreskin fibroblasts; actives raise or lower the signal
Procedure, shortened: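 Human foreskin fibroblast primary cells, 24 h chemical exposure; PAI-1 measured by ELISA. Bidirectional fitting relative to DMSO; parallel cultures stained with SRB for total protein to flag overt cytotoxicity.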

[15] = read-out: Intercellular Adhesion Molecule 1 (ICAM1), ICAM1 (gene 3383); test: BSK_KF3CT_ICAM1: BioMAP Diversity Plus: KF3CT Assay for Intercellular Adhesion Molecule 1 (ICAM1) Biomarker Activity (AID 2283067); settings: primary human keratinocytes with fibroblasts; actives raise or lower the signal
Procedure, shortened: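 Human keratinocyte–foreskin fibroblast co-culture was treated for 24 h. Cell-surface ICAM-1 was quantified by ELISA, fitted bidirectionally relative to DMSO. Cytotoxicity was checked in parallel cultures by SRB total-protein staining.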

[16] = read-out: Interferon-gamma inducible Protein 10 (IP10), CXCL10 (gene 3627); test: BSK_KF3CT_IP10: BioMAP Diversity Plus: KF3CT Assay for Interferon-gamma inducible Protein 10 (IP10) Biomarker Activity (AID 2283068); settings: primary human keratinocytes with fibroblasts; actives raise or lower the signal
Procedure, shortened: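 KF3CT co-culture (keratinocytes + foreskin fibroblasts), 24 h compound, IP-10 by ELISA; bidirectional fit vs DMSO baseline.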

[17] = BSK_KF3CT_SRB: Viability Assessment in the BioMAP Diversity Plus: KF3CT Assay (AID 2283069); settings: primary human keratinocytes with fibroblasts;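 note: total protein by sulforhodamine B staining as a cytotoxicity measure; read 24 h after compound addition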
Procedure, shortened: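 Human primary keratinocyte plus foreskin fibroblast co-culture exposed to chemicals for 24 h. Total protein measured by 0.1% sulforhodamine B staining after 10% TCA fixation, read at 560 nm; bidirectional fitting versus DMSO baseline.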

[18] = read-out: Interleukin-1 alpha (IL1a), IL1A (gene 3552); test: BSK_KF3CT_IL1a: BioMAP Diversity Plus: KF3CT Assay for Interleukin-1 alpha (IL1a) Biomarker Activity (AID 2283070); settings: primary human keratinocytes with fibroblasts; actives raise or lower the signal
Procedure, shortened: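 Human keratinocyte plus foreskin fibroblast primary co-culture, sampled 24 h after chemical dosing. IL-1a measured by ELISA; responses fitted bidirectionally against DMSO baseline (negative control), so gain or loss of signal both count.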

[19] = read-out: TIMP metallopeptidase inhibitor 2 (TIMP2), TIMP2 (gene 7077); test: BSK_KF3CT_TIMP2: BioMAP Diversity Plus: KF3CT Assay for TIMP metallopeptidase inhibitor 2 (TIMP2) Biomarker Activity (AID 2283071); settings: primary human keratinocytes with fibroblasts; actives raise or lower the signal
Procedure, shortened: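 Co-culture of human primary keratinocytes and foreskin fibroblasts, measured 24 h after chemical dosing. TIMP-2 quantified by ELISA and fitted in both directions relative to DMSO. Cytotoxicity checked in parallel cultures by SRB total-protein staining.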

Measured: AC50

O=C1c2ccccc2C(=O)c2c(O)ccc(O)c21
active: [3] 4.99 µM | [4] 5.44 µM | [8] 3.14 µM | [9] 1.38 µM | [14] 4.59 µM
inactive: all other assays above

CC(=O)Nc1ccc(C(=O)CCl)cc1
active: [1] 3.97 µM | [2] 9.56 µM | [3] 5.2 µM | [4] 4.84 µM | [5] 7.2 µM | [7] 9.4 µM | [8] 3.18 µM | [9] 8.76 µM | [10] 11.2 µM | [11] 9.4 µM | [12] 10.5 µM | [13] 7.32 µM | [14] 10.8 µM | [15] 26.6 µM | [16] 23.2 µM | [18] 31 µM | [19] 20 µM
inactive: [6] | [17]

CC=Cc1ccc(OCC)c(O)c1
inactive: all assays above

CCCCN(CCCC)C(=O)N(CCCC)CCCC
active: [1] 11.7 µM | [2] 11.1 µM | [3] 20 µM | [4] 12.8 µM | [5] 7.43 µM | [8] 3.96 µM | [9] 9.49 µM | [10] 10.3 µM | [11] 11.9 µM | [12] 11.5 µM | [13] 9.04 µM | [14] 11 µM | [15] 8.66 µM | [16] 11 µM | [17] 8.91 µM | [18] 10.5 µM | [19] 4.62 µM
inactive: [6] | [7]

Clc1cc(Cl)c(-c2c(Cl)c(Cl)cc(Cl)c2Cl)cc1Cl
inactive: [1] | [3] | [4] | [6] | [11] | [15]
active: [2] 16 µM | [5] 4.19 µM | [7] 15.8 µM | [8] 3.7 µM | [9] 8.48 µM | [10] 14.7 µM | [12] 18.5 µM | [13] 14.5 µM | [14] 2.94 µM | [16] 15.5 µM | [17] 13.7 µM | [18] 2.95 µM | [19] 6.63 µM

CS(=O)(=O)c1ccc(C2=C(c3ccccc3)C(=O)OC2)cc1
active: [16] 0.0374 µM
inactive: all other assays above

c1ccc(Oc2ccccc2)cc1
active: [16] 34.6 µM | [18] 20 µM | [19] 30.8 µM
inactive: all other assays above

Cc1cc(CCC(=O)OCCOCCOCCOC(=O)CCc2cc(C)c(O)c(C(C)(C)C)c2)cc(C(C)(C)C)c1O
active: [5] 23.1 µM | [8] 22.8 µM
inactive: all other assays above

C[C@@H]1CCN(C(=O)[C@H](CCCN=C(N)N)NS(=O)(=O)c2cccc3c2NC[C@H](C)C3)[C@@H](C(=O)O)C1
inactive: all assays above

COc1cc(Cl)c(OC)cc1N
inactive: all assays above

CN(C)C(=O)Nc1ccc(Oc2ccc(Cl)cc2)cc1
active: [14] 0.016 µM
inactive: all other assays above

CN(C)C(=S)SC(=S)N(C)C
active: [2] 35.1 µM | [4] 19.9 µM | [5] 15.2 µM | [6] 19.9 µM | [7] 39.1 µM | [8] 30.2 µM | [9] 31.4 µM | [11] 34.4 µM | [12] 36.2 µM | [13] 31.2 µM | [14] 19.9 µM | [15] 27.3 µM
inactive: [1] | [3] | [10] | [16] | [17] | [18] | [19]
